# Results from PubChem BioAssay AID485297 (National Center for Advancing Translational Sciences (NCATS), 2010).
# About 9,100 (2.8%) of roughly 320,000 compounds were called active. A call without a number means that no potency is given here. Inconclusive results (about 3%) are left out. Many of the other results were omitted from the sample, so actives are more common in it than they were. Values without a mark were called inactive. Calls come from the whole dose curve; as a rule, active = well fitted activation curve with a large enough effect; inconclusive = small, poorly fitted or top-dose-only effect; inactive = no such curve, though single readings can be large or run the other way.
# Test: qHTS Assay for Rab9 Promoter Activators; note: nearly all actives have a fitted effect of over 60% in size
# Details: Huh7 Rab9 promoter-luciferase reporter, luminescence, 24 h; series mostly up to 9.22 µM
# Summary of the method: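 Measured in stably transfected Huh7 cells bearing a Rab9 promoter–luciferase construct: 24 h compound treatment at 37 °C, followed by luminescence detection.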
# Potency is the fitted concentration of half-maximal effect.
Structure (SMILES),Potency,"activation, negative = inhibition"
CCCCN(C(=O)C1=NN(c2cc(C)ccc2C)C(=O)CC1)c1c(N)n(CCC)c(=O)[nH]c1=O,inactive,
C=C(C)C1CC=C(C)/C(=N\NC(=O)CNc2ccccc2OC)C1 (centres undefined),inactive,
COc1ccc(-c2noc(-c3cccc(OC)c3OC)n2)cc1OC,2240 nM (active),
COc1ccc(-c2cc(C(=O)N3CCN(c4ccc(F)cc4)CC3)no2)cc1,inactive,
COc1ccc(Cl)cc1C(=O)OCC(=O)NCc1cccs1,inactive,
CCOC(=O)c1sc(N)c(C#N)c1COC(=O)C1=COCCO1,inactive,
Cc1ccc(-c2nc3c(cnn3-c3ccccc3)c(=O)o2)cc1,inactive,
Cc1ccc(-c2cn(S(=O)(=O)c3cccc([N+](=O)[O-])c3)nc2N)cc1,inactive,
CC(=O)Cn1cnc2c(cnn2-c2ccccc2)c1=O,inactive,
C/C(=N\NC(=O)c1cccnc1)c1ccc(-c2ccccc2)cc1,inactive,
c1ccc(-n2ncc3c2ncn2c(C4CCCCC4)nnc32)cc1,3980 nM (active),
O=C(COC(=O)c1cc(=O)[nH]c2ccccc12)NCc1cccc(Cl)c1,inactive,
CC(C(=O)N(C)CC(=O)Nc1ccccc1C(F)(F)F)N1C(=O)c2ccccc2C1=O (centres undefined),inactive,
O=C1c2cccc3c([N+](=O)[O-])ccc(c23)C(=O)N1CC1CCCO1 (centres undefined),inactive,
COC(=O)c1sc(NC(=O)c2csc3c2CCCC3)nc1C,3980 nM (active),
O=C(Nc1ccc(Cl)cc1)Nc1nnc(/C=C/c2ccccc2)s1,inactive,
CC(Sc1nnc(-c2cccs2)n1C1CC1)C(=O)NCC1CCCO1 (centres undefined),inactive,
CN(C)C(=O)c1ccc(NC(=O)COC(=O)c2cc3c(s2)CCCCC3)cc1,inactive,
CCC(=O)c1c[nH]c(C(=O)NCC2CCCO2)c1 (centres undefined),inactive,
COc1ccc(OCCCC(=O)Nc2cccc(S(=O)(=O)N3CCCCCC3)c2)cc1,inactive,
N#Cc1nc(Cc2cccc3ccccc23)oc1NCc1ccc2c(c1)OCO2,inactive,
COc1ccc(C2=Nc3cc(C)ccc3OC2)cc1,562 nM (active),
CC1CCCCC12NC(=O)N(CC(=O)Nc1ccc(S(=O)(=O)Nc3ncccn3)cc1)C2=O (centres undefined),inactive,
C=CCNc1cnn(-c2ccc(C)cc2)c(=O)c1Cl,3550 nM (active),
Cc1ccc(NC(=O)C(C)Sc2nnc(C3CC3)n2C2CC2)cc1S(=O)(=O)N1CCOCC1 (centres undefined),inactive,
O=c1c2ccccc2ccc2ccc(P(=O)(O)O)cc12,inactive,
Cc1nn(C)c(Cl)c1CN1CCC(n2nccc2NC(=O)C2CCCC2)CC1,inactive,

Structure (SMILES),Potency,"activation, negative = inhibition"
Cc1ccc(S(=O)(=O)N2CCCCC2)cc1C(=O)N1CCN(CCO)CC1,inactive,
O=C(CSCc1ccccc1)N1CCc2ccccc21,1780 nM (active),
COc1ccccc1CNC(=O)CCCN1C(=O)NC2(CCCC2)C1=O,inactive,
C/C=C\C=C\C(=O)N1CC2(CC(c3cccc(NC(=O)/C(C)=C\C)c3)=NO2)C[C@H]1C(N)=O (some centres undefined),inactive,
COCCNc1nc2nonc2nc1N1CCCC1c1nccs1 (centres undefined),inactive,
COc1ccc(-c2nc(SCC(=O)N3CCCC3)n[nH]2)cc1,inactive,
O=C(Nc1ccc(Sc2ccc(Br)cc2)cc1)c1ccco1,inactive,
O=C(NCCc1c[nH]c2ccccc12)c1cccc(Br)c1,,-1.43% [at 1.84 µM]
Cc1ccc(S(=O)(=O)N2CCOCC2)cc1NC(=O)COC(=O)c1cnccn1,inactive,
O=C(Nc1nc(-c2ccc(-c3ccccc3)cc2)cs1)c1cnccn1,inactive,
O=C(Nc1ccc(S(=O)(=O)N2CCCCC2)cc1)C1CCN(C(=O)c2ccc(F)cc2)CC1,inactive,
O=C(Nc1nnc(-c2ccc(F)cc2)s1)c1c(F)cccc1Cl,inactive,
COc1ccc(NC(=O)CC2COc3ccccc3O2)c(OC)c1 (centres undefined),inactive,
O=C(C1CC(=O)N(C2CCCC2)C1)N1CCN(c2cccc(C(F)(F)F)c2)CC1 (centres undefined),inactive,
CCn1c(=S)sc2c(=O)n(CC(=O)Nc3ccc(OC)cc3)c(C)nc21,inactive,
O=C(Nc1ccc(Br)cn1)c1ccc([N+](=O)[O-])cc1Cl,2510 nM (active),
COc1ccc(Nc2ncc(F)c(N3CCOCC3)n2)cc1,891 nM (active),
O=C(NCCCN1CCOCC1)c1cc(-c2cccc(O)c2)on1,inactive,
CCn1c(=N)n(CC(=O)c2cccc(OC)c2)c2ccccc21,3160 nM (active),
O=C1Cc2cc(S(=O)(=O)Nc3cccc(F)c3)ccc2N1,inactive,
CCC(C)N(C(=O)CSc1ncnc2c1cnn2-c1ccccc1)C1CCS(=O)(=O)C1 (centres undefined),inactive,
CCCC(=O)N1CCN(c2nnc(-c3ccc(C)cc3)c3ccccc23)CC1,inactive,
c1ccc(-c2noc(-c3cccs3)n2)nc1,355 nM (active),
CC(C)C(=O)Nc1cccc(C(=O)Nc2ccc3c(c2)OCO3)c1,1120 nM (active),
Cc1ccc(Cl)cc1NC(=O)c1ccccn1,inactive,
CCN(CC)S(=O)(=O)c1ccc2[nH]c(=O)cc(C(=O)N(C)C3CCS(=O)(=O)C3)c2c1 (centres undefined),inactive,
O=C(NCCC1=CCCCC1)C1CCN(Cc2cnn(-c3ccccc3)c2-n2cccc2)CC1,inactive,
